# Out of some 350,000 compounds screened, about 31,000 (8.9%) were called active. About 15% were inconclusive and are not listed. This is one part of a sample in which actives are shown more often than they occur. The call rests on the fitted dose curve; in most records, active means well fitted inhibition curve with a large enough effect; inconclusive means small, poorly fitted or top-dose-only effect; inactive means no such curve, though single readings can be large or run the other way.
# Target: Histone-lysine N-methyltransferase EHMT2 (Homo sapiens) (UniProt Q96KQ7)
# Sequence (Q96KQ7 913-1193 limits assumed): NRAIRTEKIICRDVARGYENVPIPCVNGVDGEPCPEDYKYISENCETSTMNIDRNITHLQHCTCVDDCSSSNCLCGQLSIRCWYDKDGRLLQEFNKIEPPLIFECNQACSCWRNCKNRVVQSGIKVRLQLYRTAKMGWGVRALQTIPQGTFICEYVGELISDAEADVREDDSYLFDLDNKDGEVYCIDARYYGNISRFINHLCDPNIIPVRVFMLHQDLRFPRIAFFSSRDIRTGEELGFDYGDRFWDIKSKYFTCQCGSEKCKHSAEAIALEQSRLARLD
# Test: qHTS Assay for Inhibitors of Histone Lysine Methyltransferase G9a; further: nearly all actives have a fitted effect of over 75% in size
# Conditions: G9a H3K9 monomethylation, AlphaScreen, 2 h; series mostly up to 59 µM; activity, negative = inhibition: at the top concentration
# Method in brief: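 Methyltransferase reactions run at room temperature for 2 h (20 nM enzyme, 500 nM biotin-H3K9 peptide, 20 uM SAM) after a 15 min compound preincubation; product detected by AlphaScreen beads and anti-H3K9me1 antibody.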
# On the % scale 0 is the no-effect control and ±100 the full control effect; potency means the concentration at half of the fitted maximal effect.
SMILES,"activity, negative = inhibition",Potency
Cc1cccc(-c2nnc(SCC(=O)N3CCCc4ccccc43)o2)c1,15.9% (inactive),
NC(=NC(=O)c1ccccc1)N1CCOCC1,3.07% (inactive),
O=C(c1cc(COc2ccc(F)c(F)c2)on1)N1CCOCC1,-4.01% [at 0.501 µM] (inactive),
COC(=O)c1nc(NC(=O)c2ccc(F)cc2)n[nH]1,,35.5 µM (active)
COc1ccc(/C=C/C(=O)c2ccc(OC)cc2O)cc1,,inactive
COc1ccc(-c2nc(CN3CCC(C(=O)NCCN(CC(C)C)CC(C)C)CC3)c(C)o2)cc1OC,-43.1% (inactive),
CCCc1ccc(C(=O)COC(=O)CN2C(=O)NC3(CCCCC3C)C2=O)cc1 (stereo not given),-4.43% [at 12.7 µM] (inactive),
CNC(=S)N/N=C/c1ccc(N2CCOCC2)s1,,28.2 µM (active)
Nc1nnc(SCn2nnc3ccccc3c2=O)s1,,28.2 µM (active)
COc1cccc(NC(=O)c2ccc3nc(CCc4ccccc4)oc3c2)c1,-23.2% (inactive),
CC(C)C(=O)Nc1c2c(nn1-c1ccccc1)CSC2,24.7% [at 102 µM] (inactive),
CC1=C(c2ccc(F)cc2)S(=O)(=O)N=C1N1CCC(C(=O)NCCc2ccccc2C)CC1,0.174% (inactive),
CCC1CN(S(=O)(=O)c2cc(-c3cc(C)no3)ccc2C)c2cc(C)ccc2O1 (stereo not given),6.83% (inactive),
O=C(NCc1cccc(Cl)c1)C1=CC=CN2CCS(=O)(=O)N=C12,-59.1% [at 12.7 µM] (inactive),
CC1CCN(C(=O)c2cccc(S(=O)(=O)N3CCCc4ccccc43)c2)CC1,10.4% [at 2.33 µM] (inactive),
CCOC(=O)N1CCN(S(=O)(=O)c2ccc3c(c2)C(C)C(=O)N3)CC1 (stereo not given),14.1% [at 12.7 µM] (inactive),
CCOc1ccc(S(=O)(=O)N2CCC(C(=O)NCC(=O)Nc3cccc(Cl)c3C)CC2)cc1,15.9% (inactive),
CN(C(=O)COC(=O)c1ccc(Br)o1)c1c(N)n(Cc2ccccc2)c(=O)[nH]c1=O,-30.9% [at 0.501 µM] (inactive),
O=C(CCCCCn1c(=S)[nH]c2ccsc2c1=O)NC1CCCCC1,,10 µM (active)
CC(=O)Nc1nc(C)c(-c2csc(Nc3ccc(S(N)(=O)=O)cc3)n2)s1,-39% [at 102 µM] (inactive),

SMILES,"activity, negative = inhibition",Potency
O=C(COc1ccccc1Cl)Nc1ccccc1C(=O)NC1CC1,3.29% [at 102 µM] (inactive),
CCCCOc1ccc(-c2ncc(C(=O)OCC)c(N)n2)cc1,6.88% [at 12.7 µM] (inactive),
CCN(CC(=O)Nc1ccccc1C(F)(F)F)C(=O)CSCc1c(C)noc1C,9.18% [at 0.501 µM] (inactive),
CCC(=O)N1CCc2cc(CNS(=O)(=O)c3ccc(Br)s3)ccc21,1.92% (inactive),
COc1ccc(N(C)C(=O)CCS(=O)(=O)c2cccc3nsnc23)cc1,-39.4% (inactive),
Cc1sc2ncnc(N3CCC(C(=O)NNC(=O)c4ccc(F)cc4)CC3)c2c1C,-33.1% (inactive),
N#Cc1c(Cl)nc(-c2cccnc2)nc1-c1ccccc1,-10.7% [at 2.33 µM] (inactive),
COc1cc(NC(=S)NCc2ccc(S(N)(=O)=O)cc2)cc(OC)c1,,17.8 µM (active)
Cc1ccc(NC(=O)CCCNC(=O)c2ccc(Cl)cc2)cc1S(=O)(=O)N1CCCCC1,-49.7% [at 102 µM] (inactive),
COc1cccc(N(C(=O)c2snc(C(N)=O)c2N)C(C(=O)NCC2CCCO2)c2c[nH]c3ccccc23)c1 (stereo not given),-48.6% [at 102 µM] (inactive),
CN(Cc1ccccc1)c1ncnc2onc(-c3ccc(F)cc3)c12,6.18% (inactive),
CC1(C)Cc2c(sc(NC(=O)C(=O)NCC3CCCO3)c2C(=O)O)CO1 (stereo not given),21% [at 102 µM] (inactive),
O=C(COc1ccc(Cl)cc1)Nc1ccc2oc(=O)ccc2c1,14.1% [at 102 µM] (inactive),
CN1CCN(S(=O)(=O)c2ccc(N3CCN(c4ccccc4O)CC3)c([N+](=O)[O-])c2)CC1,,39.8 µM (active)
Cc1cc(=O)oc2c(C)c(OC(C)C(=O)NC3CCN(Cc4ccccc4)CC3)ccc12 (stereo not given),-0.627% [at 102 µM] (inactive),
CCCCc1ccc(NC(=S)N2CCCC(CO)C2)cc1 (stereo not given),22.7% (inactive),
CCC1(c2ccccc2)NC(=O)N(CC(=O)c2ccc3c(c2)OCO3)C1=O (stereo not given),-7.32% [at 102 µM] (inactive),
C=CCN1C(=O)C(Cc2cccc(Cl)c2)S/C1=N/N=C/c1ccco1 (stereo not given),,10 µM (active)
CCOc1ccc(-n2c(C)nc3c(cnn3-c3ccc(C)cc3)c2=O)cc1,11.5% (inactive),
COc1cc(/C=C2\SC(=O)NC2=O)ccc1OCc1ccc(Cl)nc1,21.1% [at 2.33 µM] (inactive),

SMILES,"activity, negative = inhibition",Potency
O=C(Nc1ccc(-c2csc(Nc3cccc(C(F)(F)F)c3)n2)cc1)c1cccc(C(F)(F)F)c1,-6.74% [at 12.7 µM] (inactive),
COc1ccc(/C(C)=N/NC(=O)c2ccc3nc[nH]c3c2)cc1,68% [at 102 µM] (inactive),
COc1ccccc1-c1nc(N2CCN(C)CC2)c2ccccc2n1,0.0472% [at 0.501 µM] (inactive),
CN1CCN(c2ccc(NC(=O)c3cc(Cl)c4c(c3)OCCO4)cc2)CC1,,50.1 µM (active)
COc1cccc(/C=N\NC(=O)C2=NNC(=O)C2C)c1O (stereo not given),-6.03% (inactive),
CC(C)(C)C1CCc2c(sc(NC(=O)c3ccccc3F)c2C(=O)N2CCCCC2)C1 (stereo not given),6.27% (inactive),
COc1ccc(NC(=O)CCC(=O)Nc2nnc(C3CCCCC3)s2)cc1,-0.257% [at 102 µM] (inactive),
CCOc1cc(/C=N/NC(=O)c2cc(-c3ccccc3)nc3ccccc23)ccc1O,-41.1% [at 102 µM] (inactive),
COc1ccc2c(c1OC)C(=O)OC2c1c(O)nc(SC)n(-c2ccccc2)c1=O (stereo not given),4.51% [at 12.7 µM] (inactive),
NS(=O)(=O)c1ccc(NC(=O)COC(=O)c2ccc(Cl)nc2)cc1,-28.6% [at 102 µM] (inactive),
CCN(CC)CCCNC(=O)c1cc(-c2cccc(Cl)c2)on1,-3.23% [at 102 µM] (inactive),
NC(=O)c1ccc(CN2CCC(Cc3ccccc3)CC2)cc1,3.65% [at 102 µM] (inactive),
COC(=O)c1sc2[nH]c(=S)n(N)c(=O)c2c1C,,7.94 µM (active)
O=c1c2ccccc2n(Cc2cccc(Cl)c2)c(=O)n1Cc1ccccc1,3.21% (inactive),
CCOc1ccc(-n2c(SCC(=O)NCc3ccccc3)nc3n[nH]c(C)c3c2=N)cc1,37.3% (inactive),
COc1ccc(NC(=O)CN(C)C(=O)c2cc(C3CC3)nn2-c2ccccc2)cc1,-2.32% [at 2.33 µM] (inactive),
Cc1ccc(C)c(NS(=O)(=O)c2ccc(OCC(=O)NCc3cccnc3)cc2)c1,-5.51% [at 102 µM] (inactive),
O=C1NN(c2ccccc2)C(=O)/C1=C/c1ccc(-c2cccc(C(=O)O)c2)o1,,39.8 µM (active)
CCn1c2ccccc2c2cc(NC(=S)N3CCOCC3)ccc21,7.32% [at 12.7 µM] (inactive),
CCc1nc(-c2cc(S(=O)(=O)N3CCN(c4ccc(OC)cc4)CC3)ccc2OC)no1,,0.631 µM (active)

# — PubChem BioAssay AID504332 (National Center for Advancing Translational Sciences (NCATS), 2011)
